Experimental data from PubChem BioAssay AID1159580 (chemical genetic matrix, 2015).
“And” between values parts separate entries of the source, which are not always exact repeats. Equal values may be shown once. Out of some 5,500 compounds screened, about 2,000 (36%) were called active. Roughly 18% stayed inconclusive and do not appear here. Rule as the data show it: active = normalized growth mostly below about 0.91 (no sharp cut-off); inconclusive = no clear call, values can overlap the other calls; inactive = mostly above about 0.92. Some of the results follow.

Assay: chemical genetic growth profiling, strain panel (AID 1159580);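 also: tested at 20 µM; growth read once vehicle control cultures reached saturation at 30 °C; 1 = growth at the plate median or of vehicle wells; lower values mean less growth of the strain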
Conditions: S. cerevisiae deletion strains, growth OD

Measured: normalized growth

COc1ccc(-c2cc(=O)c3ccccc3o2)cc1
0.398 (active) and 0.992 (inactive): locus YHR030C, strain SLT2, stronger effect = lower value
active: locus YAL013W, strain DEP1, stronger effect = lower value 0.682 | locus YAL021C, strain ccr4, stronger effect = lower value 0.888 | locus YAL026C, strain drs2, stronger effect = lower value 0.828 | locus YAL030W, strain snc1, stronger effect = lower value 0.905 | locus YBL061C, strain skt5, stronger effect = lower value 0.869 | locus YBR009C, strain hhf1, stronger effect = lower value 0.725 | locus YBR023C, strain chs3, stronger effect = lower value 0.811 | locus YBR171W, strain sec66, stronger effect = lower value 0.869 | locus YBR231C, strain swc5, stronger effect = lower value 0.857 | locus YBR279W, strain paf1, stronger effect = lower value 0.881 | locus YCL011C, strain gbp2, stronger effect = lower value 0.809 | locus YCL016C, strain dcc1, stronger effect = lower value 0.781 | locus YCL029C, strain bik1, stronger effect = lower value 0.753 | locus YCL061C, strain MRC1, stronger effect = lower value 0.833 | locus YCL069W, strain vba3, stronger effect = lower value 0.863 | locus YDL035C, strain GPR1, stronger effect = lower value 0.656 | locus YDL040C, strain nat1, stronger effect = lower value 0.923 | locus YDL074C, strain BRE1, stronger effect = lower value 0.452 | locus YDL101C, strain DUN1, stronger effect = lower value 0.655 | locus YDL192W, strain arf1, stronger effect = lower value 0.685 | locus YDR101C, strain arx1, stronger effect = lower value 0.884 | locus YDR137W, strain rgp1, stronger effect = lower value 0.53 | locus YDR162C, strain NBP2, stronger effect = lower value 0.274 | locus YDR195W, strain ref2 1.3 [resistant] | locus YDR297W, strain sur2, stronger effect = lower value 0.899 | locus YDR318W, strain mcm21, stronger effect = lower value 0.792 | locus YDR335W, strain msn5, stronger effect = lower value 0.902 | locus YDR388W, stronger effect = lower value 0.807 | locus YDR392W, strain spt3, stronger effect = lower value 0.406 | locus YDR502C, strain sam2, stronger effect = lower value 0.757 | locus YEL003W, strain gim4, stronger effect = lower value 0.79 | locus YEL037C, strain rad23, stronger effect = lower value 0.904 | locus YEL061C, strain CIN8 (second series), stronger effect = lower value 0.904 | locus YEL061C, strain CIN8, stronger effect = lower value 0.672 | locus YER015W, strain faa2, stronger effect = lower value 0.904 | locus YER016W, strain bim1, stronger effect = lower value 0.918 | locus YER111C, strain swi4, stronger effect = lower value 0.881 | locus YER155C, strain BEM2 (second series), stronger effect = lower value 0.283 | locus YER155C, strain BEM2, stronger effect = lower value 0.734 | locus YER167W, strain BCK2, stronger effect = lower value 0.739 | locus YGL086W, strain mad1, stronger effect = lower value 0.762 | locus YGL167C, strain pmr1, stronger effect = lower value 0.894 | locus YGL173C, strain kem1, stronger effect = lower value 0.798 | locus YGL240W, strain doc1, stronger effect = lower value 0.756 | locus YGL248W, strain PDE1, stronger effect = lower value 0.636 | locus YGL253W, strain hxk2, stronger effect = lower value 0.681 | locus YGR135W, strain pre9, stronger effect = lower value 0.747 | locus YHR013C, strain ard1, stronger effect = lower value 0.771 | locus YHR027C, strain rpn1, stronger effect = lower value 0.916 | locus YHR079C, strain IRE1 (second series), stronger effect = lower value 0.887 | locus YHR129C, strain ARP1, stronger effect = lower value 0.661 | locus YHR142W, strain chs7, stronger effect = lower value 0.584 | locus YHR200W, strain rpn10, stronger effect = lower value 0.868 | locus YIL066C, strain RNR3, stronger effect = lower value 0.55 | locus YIL073C, strain SPO22, stronger effect = lower value 0.66 | locus YIR030C, strain dcg1, stronger effect = lower value 0.804 | locus YJL092W, strain hpr5, stronger effect = lower value 0.884 | locus YJL095W, strain BCK1 (second series), stronger effect = lower value 0.707 | locus YJL164C, strain tpk1, stronger effect = lower value 0.754 | locus YJL166W, strain qcr8, stronger effect = lower value 0.771 | locus YJL168C, strain set2, stronger effect = lower value 0.922 | locus YJL187C, strain SWE1 (second series), stronger effect = lower value 0.668 | locus YJL187C, strain SWE1, stronger effect = lower value 0.9 | locus YJR043C, strain POL32, stronger effect = lower value 0.724
inactive: locus YBR021W, strain FUR4, stronger effect = lower value 0.949 | locus YBR229C, strain ROT2, stronger effect = lower value 0.932 | locus YCR088W, strain abp1, stronger effect = lower value 0.926 | locus YDL005C, strain med2, stronger effect = lower value 0.919 | locus YDL185W, strain tfp1, stronger effect = lower value 0.907 | locus YDR001C, strain nth1, stronger effect = lower value 0.923 | locus YDR069C, strain doa4, stronger effect = lower value 0.926 | locus YDR159W, strain sac3, stronger effect = lower value 0.998 | locus YDR334W, strain swr1, stronger effect = lower value 0.943 | locus YER110C, stronger effect = lower value 0.927 | locus YFR010W, strain ubp6, stronger effect = lower value 0.911 | locus YGL078C, strain dbp3, stronger effect = lower value 0.933 | locus YGL227W, strain vid30, stronger effect = lower value 0.92 | locus YGR252W, strain gcn5, stronger effect = lower value 0.824 | locus YHR079C, strain IRE1, stronger effect = lower value 1 | locus YHR094C, strain hxt1, stronger effect = lower value 0.939 | locus YIL125W, strain kgd1, stronger effect = lower value 0.949 | locus YJL115W, strain asf1, stronger effect = lower value 0.915 | locus YJL129C, strain trk1, stronger effect = lower value 0.916 | locus YJL134W, strain LCB3, stronger effect = lower value 0.928 | locus YJL154C, strain vps35, stronger effect = lower value 0.938
0.277 (active) and 0.975 (inactive): locus YJL095W, strain BCK1, stronger effect = lower value
